Bioassay records (PubChem BioAssay)
DT40 TDP1 no CPT: qHTS for Inhibitors of human tyrosyl-DNA phosphodiesterase 1 (TDP1): qHTS in cells in absence of CPT. DT40 Tdp1-/- hTDP1 cells, no CPT, ATP luminescence, 48 h. Potency, µM (top dose mostly 46.2 µM), for inactives: top-dose activity change, negative = growth inhibition, hits mostly inhibitors. hit rate 15% among 420,000; also: potency is read from the fitted curve at half-maximal effect; nearly all actives have a fitted effect of over 55% in size
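Luminescent ATP content (CellTiter-Glo) served as the growth readout. Knockout chicken DT40 cells expressing human TDP1 were exposed to compounds without camptothecin for a minimum 48 hr at 37 °C.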
IL-1B inflam inh: blocks inflammasome-driven IL-1 beta release; AID 743279; THP-1 LPS/ATP IL-1B secretion, AlphaLISA, 16 h; stronger effect = lower value; hit rate 4.7% among 360,000; activity change, % at 57.5 µM; in the data active = activity change below about -50%; inconclusive = mostly about -30% to -49%
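Secreted IL-1B measured by AlphaLISA bead assay after 16 h compound exposure of THP-1 cells; compounds (final up to 57.5 uM) added 1 h before LPS (250 ng/mL) and ATP (1.25 mM) stimulation; lower signal means less secretion.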
RORgamma inh: ROR gamma (mouse) transcription inhibition | P51450 | Drosophila S2 Gal4-RORgamma UAS-luciferase reporter, 20 h | Potency, µM (doses to about 53.6 µM), inactives show at the highest dose activity change, negative = inhibition, actives largely listed as inhibitors | hit rate 5.4% among 310,000; also: potency is read from the fitted curve at half-maximal effect; nearly all actives have a fitted effect of over 60% in size
Target sequence (P51450 whole entry, looked up, the tested form may be a part): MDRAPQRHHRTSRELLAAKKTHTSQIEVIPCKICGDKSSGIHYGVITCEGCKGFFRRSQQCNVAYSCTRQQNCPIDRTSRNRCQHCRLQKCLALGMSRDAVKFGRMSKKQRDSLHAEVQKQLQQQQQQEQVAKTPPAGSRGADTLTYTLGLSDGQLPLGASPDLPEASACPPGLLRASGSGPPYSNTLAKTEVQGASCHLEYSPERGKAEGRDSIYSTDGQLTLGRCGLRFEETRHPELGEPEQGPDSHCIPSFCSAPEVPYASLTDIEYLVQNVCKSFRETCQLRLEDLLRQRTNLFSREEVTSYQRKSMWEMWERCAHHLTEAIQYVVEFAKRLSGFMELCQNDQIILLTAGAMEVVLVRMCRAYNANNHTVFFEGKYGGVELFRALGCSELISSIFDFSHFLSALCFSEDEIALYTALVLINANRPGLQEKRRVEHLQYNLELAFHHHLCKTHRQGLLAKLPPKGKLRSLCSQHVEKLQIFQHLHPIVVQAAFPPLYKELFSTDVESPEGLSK
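Using a luciferase readout, inhibitors were identified by reduced reporter activity in Drosophila cells coexpressing a copper-inducible Gal4–ROR gamma fusion and UAS-driven Photinus luciferase, incubated 20 hr after 700 uM copper sulfate.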
Gal4-VP16 FLuc: Gal4-VP16 reporter inhibition counter-screen | Potency, µM (top dose mostly 53.6 µM), for the others: at the top dose activity, negative = inhibition, usual class: inhibitors | AID 2546 | hit rate 3.5% among 310,000 | Drosophila S2 Gal4-VP16 UAS-luciferase, luminescence, 20 h;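 also: Gal4-VP16 expression switched on by copper sulfate through the metallothionein promoter; potency is read from the fitted curve at half-maximal effect; nearly all actives have a fitted effect of over 50% in size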
DT40 TDP1 CPT: DT40-hTDP1 cell growth loss with CPT. chicken DT40 Tdp1-/-;hTDP1 cells + 20 nM CPT, ATP luminescence, 48 h. Potency, µM (doses to about 46.2 µM), inactives show top-dose activity change, negative = growth inhibition, usual class: inhibitors. hit rate 12% among 420,000. AID 686979; also: potency is read from the fitted curve at half-maximal effect; nearly all actives have a fitted effect of over 55% in size
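Chicken DT40 Tdp1-/- cells stably complemented with human TDP1 were seeded at 400 cells/well in medium containing 20 nM camptothecin, exposed to pin-transferred compounds, and grown at 37 °C for at least 48 hr. Viability was read as ATP luminescence.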
ELG1 DNA repair: ELG1-dependent DNA repair inhibition. AID 504467. hit rate 2.3% among 330,000. Potency, µM (highest dose often 46.1 µM), without a hit: at the top dose activity change, negative = inhibition, hits mostly inhibitors. HEK293T ELG1-luciferase reporter, luminescence, 16 h; DNA damage induced by 5-fluorouridine; also: potency is read from the fitted curve at half-maximal effect; nearly all actives have a fitted effect of over 55% in size
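Luminescence from the luciferase reporter, measured 30 min after ONE-Glo reagent at room temperature, was the read-out. Beforehand, 2,000 cells per well were exposed for 16 hr at 37 °C to 5-fluorouridine together with compound or vehicle.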
The depositor's hits bear a star; [ ] = remark or other dose. A selection: hits, their analogues and other compounds. The true share with any hit is near 21%. Unless noted, calls follow the shape of the dose curve; as a rule, active = well fitted curve in the direction sought with a large enough effect; inconclusive = small, poorly fitted or top-dose-only effect, or another doubt; inactive = no such curve, though single readings can be large; an effect the other way counts as inactive or inconclusive. % is scaled to controls: 0 for no effect and ±100 for the full control effect.

For CCNC(=O)C1(C)CCCN(C(=O)CCc2cccs2)C1 (stereo not drawn) the results were DT40 TDP1 no CPT -12%, IL-1B inflam inh 4 and DT40 TDP1 CPT -25%.
Screening Cc1ccc(NC(=O)c2ccc3c(c2)OCO3)cc1Cl returned DT40 TDP1 no CPT 0%, IL-1B inflam inh -16, RORgamma inh 13%, Gal4-VP16 FLuc -2%, DT40 TDP1 CPT -12% and ELG1 DNA repair inconclusive.
`Cc1ccc(C2CC(=O)Oc3cc(C)c(Br)c(C)c32)cc1` (stereo not drawn) gave DT40 TDP1 no CPT -13%, IL-1B inflam inh 19, RORgamma inh -10%, Gal4-VP16 FLuc -4%, DT40 TDP1 CPT 0% and ELG1 DNA repair 1%.
Cc1cccc(NS(=O)(=O)c2ccc3c(c2)CC(C)N3C(=O)C2CCC2)c1C (stereo not drawn) was read as DT40 TDP1 no CPT 18µM* and DT40 TDP1 CPT inconclusive.
`Cc1nc(C)c(-c2ccc(SCC(=O)Nc3cccc(Cl)c3)nn2)s1` gave DT40 TDP1 no CPT inconclusive, IL-1B inflam inh 3, RORgamma inh 7%, Gal4-VP16 FLuc inconclusive, DT40 TDP1 CPT 26µM* and ELG1 DNA repair inconclusive.
COc1ccc(-c2n[nH]c3c2C(c2ccc(O)cc2)N(c2ccc(Br)cc2)C3=O)cc1 (stereo not drawn) was read as DT40 TDP1 no CPT inconclusive and DT40 TDP1 CPT 18µM*.
`CC(=O)c1ccc(-c2cc(F)cc3c2OC(CNC(=O)c2ccc[n+]([O-])c2)C3)s1` (stereo not drawn) gave DT40 TDP1 no CPT -10% and DT40 TDP1 CPT 1%.
For Cc1nc2c(c(C)nn2C(C)(C)C)c(C)c1CCC(=O)Nc1ccc(F)cc1 the results were DT40 TDP1 no CPT -23% and DT40 TDP1 CPT inconclusive.
For Clc1ccc(-c2c[n+](Cc3cccc(Cl)c3)c3n2CCC3)cc1 the results were DT40 TDP1 no CPT 8.2µM*, IL-1B inflam inh -74*, RORgamma inh inconclusive, Gal4-VP16 FLuc -9%, DT40 TDP1 CPT 10µM* and ELG1 DNA repair -17%.
`O=C1c2ccccc2S(=O)(=O)c2cc(C(=O)N3CCC(C(=O)N4CCCCC4)CC3)ccc21` gave DT40 TDP1 no CPT -23%, IL-1B inflam inh -6 and DT40 TDP1 CPT -24%.
`COc1ccc(-n2ncc(C(=O)N3CCN(c4ccc(F)cc4)CC3)c2C)cc1` gave DT40 TDP1 no CPT inconclusive, RORgamma inh 29%, Gal4-VP16 FLuc 0%, DT40 TDP1 CPT -29% and ELG1 DNA repair 21µM*.
COC(=O)c1c(C(=O)OC)c2cc(C(=O)c3ccccc3)ccn2c1Cl was read as DT40 TDP1 no CPT inconclusive, IL-1B inflam inh 11, RORgamma inh inconclusive, Gal4-VP16 FLuc -1%, DT40 TDP1 CPT -14% and ELG1 DNA repair 26µM*.
For O=C(Nc1nnc(-c2ccc(Cl)cc2)o1)C1=COCCO1 the results were DT40 TDP1 no CPT -25%, IL-1B inflam inh 0, RORgamma inh 2.5µM*, Gal4-VP16 FLuc 1.8µM*, DT40 TDP1 CPT -3% and ELG1 DNA repair inconclusive.
`O=C(c1cc(C2CCCCN2S(=O)(=O)Cc2ccccc2)on1)N1CCOCC1` (stereo not drawn) gave DT40 TDP1 no CPT -8%, IL-1B inflam inh 7 and DT40 TDP1 CPT -18%.
`CC(=O)c1cccc(S(=O)(=O)N2CCCC(c3nc(-c4ccc(C)o4)no3)C2)c1` (stereo not drawn) gave DT40 TDP1 no CPT inconclusive, IL-1B inflam inh -12, RORgamma inh -24%[10 µM], Gal4-VP16 FLuc 3%, DT40 TDP1 CPT 18µM* and ELG1 DNA repair inconclusive.
`Cc1ccccc1Cc1nc2cccnc2n1C1CCN(C(=O)CC2NC(=O)c3ccccc32)CC1` (stereo not drawn) gave DT40 TDP1 no CPT inconclusive and DT40 TDP1 CPT -5%[9.04 µM].
CCOC(=O)C1=C(CC)OC(N)=C(C#N)C1c1ccc(OC)cc1OC (stereo not drawn) was read as DT40 TDP1 no CPT inconclusive, IL-1B inflam inh 2, RORgamma inh inconclusive, Gal4-VP16 FLuc 1%, DT40 TDP1 CPT -27% and ELG1 DNA repair -3%.
Screening CC(=O)N(C)Cc1ccc(C(=O)CCl)cc1 returned DT40 TDP1 no CPT 0.92µM*, IL-1B inflam inh -106*, RORgamma inh 24%, Gal4-VP16 FLuc -1%, DT40 TDP1 CPT 1µM* and ELG1 DNA repair inconclusive.
O=C(NCN1CCc2ccccc2C1)c1cnccn1 was read as DT40 TDP1 no CPT 23µM*, IL-1B inflam inh 11, RORgamma inh inconclusive, Gal4-VP16 FLuc -19%, DT40 TDP1 CPT inconclusive and ELG1 DNA repair 5%.
Screening CCc1nonc1NC(=O)c1oc2ccc(F)cc2c1C returned DT40 TDP1 no CPT -15%, IL-1B inflam inh -4, RORgamma inh 17%, Gal4-VP16 FLuc -2%, DT40 TDP1 CPT 1% and ELG1 DNA repair inconclusive.
`O=C(Nc1ccccc1)C1CCCN(C(=O)c2ccc(Cl)cc2)C1` (stereo not drawn) gave DT40 TDP1 no CPT inconclusive, IL-1B inflam inh 0, RORgamma inh 18%, Gal4-VP16 FLuc -8%, DT40 TDP1 CPT inconclusive and ELG1 DNA repair inconclusive.
For Cc1cc(SCC(=O)N/N=C/c2ccc(O)c(O)c2O)c(C)cc1Br the results were DT40 TDP1 no CPT 4.6µM*, IL-1B inflam inh 23, RORgamma inh 2.8µM*, Gal4-VP16 FLuc inconclusive, DT40 TDP1 CPT 3.3µM* and ELG1 DNA repair 3%.
`C=CCn1c(C)cc(C(=O)COc2ccc(N(C)S(=O)(=O)c3ccc(NC(C)=O)cc3)cc2)c1C` gave DT40 TDP1 no CPT 5.8µM*, IL-1B inflam inh -29, DT40 TDP1 CPT 9.2µM* and ELG1 DNA repair inconclusive.
